Screening data (PubChem)
Rce1 inhib: inhibitors of yeast Ras-converting enzyme | yeast membranes, quenched prenylated peptide cleavage fluorescence | 290,000 tested, 0.27% active | calls only | Q03530 | AID 2563;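 active = fall in fluorescence gain of 50% or more versus controls, with final raw signal at or below 3038400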;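 also: plate controls were neutral control wells for no effect and wells lacking membranes for full effect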
Target sequence (Q03530 whole entry, looked up): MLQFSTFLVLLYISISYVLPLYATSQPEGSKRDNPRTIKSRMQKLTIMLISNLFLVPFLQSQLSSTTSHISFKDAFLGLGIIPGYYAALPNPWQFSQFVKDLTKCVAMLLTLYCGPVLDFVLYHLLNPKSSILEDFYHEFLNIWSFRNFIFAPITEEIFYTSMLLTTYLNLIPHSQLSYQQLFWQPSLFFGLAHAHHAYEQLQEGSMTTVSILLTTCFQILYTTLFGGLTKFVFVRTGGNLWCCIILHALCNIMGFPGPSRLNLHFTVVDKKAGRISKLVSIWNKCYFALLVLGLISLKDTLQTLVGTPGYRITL
GC-B act: GC-B (human) receptor activation; activation, % at 10 µM; HEK293-GC-B cells, CNP EC30, cGMP TR-FRET; 0% at EC30 CNP, 100% saturating CNP; P20594; AID 1920062; 370,000 tested, 0.11% active;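 active = activation at 10 µM reaching about 35% in either raw or pattern-adjusted values, limit read from the data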
PLCg1 inh: inhibitors of human phospholipase C gamma1. inhibition, % at 12.2 µM. P19174. purified PLC-gamma1, fluorogenic substrate, fluorescence. 370,000 tested, 0.84% active; in the data active = inhibition above about 9.5%
GC-A act: GC-A (human) enzyme activation. activation, % at 10 µM. 370,000 tested, 0.14% active. HEK293 GC-A cells, cGMP TR-FRET, EC30 ANP; 0% at EC30 ANP, 100% saturating ANP. AID 1671463. P16066; in the data active = activation above about 40%
PLC-beta3 inh: PLC-beta3 (human) inhibition, primary screen. Q01970. Purified PLC-beta3, fluorogenic substrate, fluorescence. inhibition, % at 12.2 µM. 370,000 tested, 0.18% active; in the data active = inhibition above about 11%;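 also: 0% = median of compound wells on plate and 100% = full blocker control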
M18AAP inhibitor: PfM18AAP enzyme inhibition; recombinant PfM18AAP, H-Glu-NHMec fluorogenic cleavage; AID 1822; 290,000 tested, 1.2% active; inhibition, % at 7.35 µM;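 active = inhibition above the campaign mean inhibition over all tested compounds plus 3 SD, cut at about 28% in these data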;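 also: 0% = plate median of test compound wells and 100% = 2 mM ZnCl2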
The depositor's hits bear a star; i = inactive; x = not tested or not shown; + = active, no number. Hits are enriched below; roughly 2.2% of the tested compounds scored in any of these assays.

SMILES | Rce1 inhib | GC-B act | PLCg1 inh | GC-A act | PLC-beta3 inh | M18AAP inhibitor
CN1/C(=C\C(=O)c2cccc([N+](=O)[O-])c2)Sc2ccccc21 | x | 2.9 | 0.2 | -4.5 | -2.4 | 12.0
O=C(OCn1ncc(Cl)c(Cl)c1=O)c1ccccc1Cl | i | 32.6 | 1.0 | 43.0* | -2.1 | -8.9
O=S(=O)(CC(CN1CCOCC1)N1CCOCC1)c1ccccc1 (stereo not given) | + | 7.4 | -1.6 | 3.7 | 5.6 | -12.0
COc1cc(C(Nc2ccccn2)c2ccc3ccc(C)nc3c2O)cc(OC)c1O (stereo not given) | i | x | x | x | x | 29.8*
CC(=O)c1sc2nc(C)c3c(c2c1N)CCCC3 | i | 6.9 | -238.2 | 6.3 | -321.8 | 1.0
CC(C)CN(C(=O)CCNC(=O)c1ccc([N+](=O)[O-])cc1)C1CCS(=O)(=O)C1 (stereo not given) | x | 0.0 | 7.0 | 0.0 | 10.9* | x
CC(=O)NN1C(=O)c2ccccc2NC1c1ccccn1 (stereo not given) | i | 3.9 | -484.5 | -0.2 | i | 39.8*
COc1ccc(-c2cc(C(=O)N3CCN(c4ccccc4O)CC3)c3ccccc3n2)cc1OC | i | 4.9 | -188.9 | 5.9 | -308.9 | 31.1*
CC(C)(C)c1nnc(N/N=C/c2cc(Br)ccc2O)n(N)c1=O | i | -3.3 | -7.2 | 9.1 | -6.5 | 43.7*
O=C(/C=C/c1ccc(Cl)cc1)NC(=S)Nc1ccc(C(=O)O)cc1 | i | -0.8 | 10.8* | 6.8 | 0.4 | 4.9
CCN(C(=O)[C@@H](C)[C@@H](O)c1ccc(C(C)=O)cc1)c1ccccc1 | x | 3.4 | 4.3 | -0.1 | 1.2 | x
COc1ccccc1-c1cc(-c2ccc(O)cc2)nc(N)c1C#N | i | -9.2 | i | 41.2* | i | 11.5
CC(=O)OCCCN1C(=O)CCC12CCC(C)CC2 (stereo not given) | x | -2.4 | -2.1 | 1.3 | -1.2 | x
COc1cc(/C=C2\SC(c3ccc(C)cc3)=NC2=O)cc(OC)c1O | i | -12.2 | -5.2 | -19.6 | -4.3 | 17.1
CN(C)c1ccc(/C=N/NC(=O)CNC(=O)c2ccc3c(c2)OCCO3)cc1 | + | -5.1 | -50.7 | -6.7 | -52.1 | 5.2
Cc1ccc(NS(=O)(=O)c2ccc(NC(=O)N3CCCCC3)cc2)cc1 | + | -3.3 | 3.6 | -3.2 | -6.3 | 9.1
CCOC(=O)[C@@]12CCCC3=C1N(CCC3)C(=O)[C@H]2CC(=O)NCCCN1CCCC1=O | x | -8.2 | -0.7 | 1.0 | -0.6 | x
C=CC[C@H](CC(=O)NCCO)C(=O)NC[C@@H](OC(=O)[C@@H](CC=C)CC(=O)OC(C)(C)C)c1ccccc1 | x | 68.7* | 2.0 | -8.0 | 2.6 | x
O=C1Nc2ccccc2C1=Nc1cccc([N+](=O)[O-])c1 | i | 6.2 | -1.7 | -4.1 | 1.9 | -4.5
N#CCC[C@@H]1CC[C@]2(CCCN(S(=O)(=O)C3CCCCC3)C2)O1 | x | -4.0 | -0.8 | 1.0 | 6.0 | x
COc1ccc([N+](=O)[O-])cc1NC(=O)Nc1ccccc1 | i | 0.5 | 2.4 | -0.5 | -0.5 | -0.2
c1ccc(Nc2nc(CSc3ncn[nH]3)cs2)cc1 | i | -0.1 | -2.8 | 5.8 | 0.0 | 60.1*
Cc1ccc(C2=NC(=O)/C(=C/c3cc(O)c(O)c(Br)c3)S2)cc1 | x | -12.3 | -11.5 | -20.5 | -15.9 | 48.4*
S=c1[nH]nc(-c2ccccc2Cl)n1CC1CCCO1 (stereo not given) | i | -2.8 | 2.0 | 4.9 | 5.2 | 5.2
CCC[C@H]1[C@@H](NC(=O)C2CCC2)CC[C@@]23CCCN2C(=O)CCC[C@@H]13 | x | -2.5 | 4.5 | -6.2 | -0.5 | x
SMILES | Rce1 inhib | GC-B act | PLCg1 inh | GC-A act | PLC-beta3 inh | M18AAP inhibitor
COc1cc(/C=N/n2c(=S)[nH]nc(C)c2=O)cc([N+](=O)[O-])c1O | i | -0.9 | 5.9 | -2.2 | 6.3 | 28.9*
CC1=C(C(=O)N2CCOCC2)C(c2ccc(-c3ccccc3)cc2)NC(=S)N1 (stereo not given) | i | 69.7* | 1.4 | 79.5* | -3.4 | 0.0
N#CC1=C(N)NC(=S)C(C(N)=O)C1c1ccc(Cl)cc1Cl (stereo not given) | i | 5.1 | -4.4 | 6.1 | -4.8 | 30.3*
Cc1cccc(C)c1-n1nnnc1C(c1ccccc1OC(F)(F)F)N1CCN(C/C=C/c2ccccc2)CC1 (stereo not given) | x | -2.6 | 12.1* | -1.8 | 7.8 | x
COc1ccc(C(CNC(=O)c2ccc(C)c(S(=O)(=O)N3CCOCC3)c2)N2CCCC2)cc1 (stereo not given) | x | -5.9 | 10.3* | -7.8 | -14.9 | x
CCNC(=S)N/N=C(\C)c1ccc(N2CCOCC2)cc1 | i | -4.9 | -5.0 | 7.5 | -4.5 | 29.4*
CC(=O)[C@@]1(O)CC[C@H]2[C@@H]3CCC4=CC(=O)CC[C@]4(C)[C@H]3[C@@H](O)C[C@@]21C | i | 0.2 | 10.7* | 0.2 | 5.8 | 0.4
Cn1c(SCC(=O)NCC2CCCO2)ncc(C(=O)Nc2ccc(F)cc2)c1=O (stereo not given) | i | -4.4 | 3.8 | 32.6 | -4.1 | x
COC(=O)[C@]12C[C@H](CC(=O)NCC34CC5CC(CC(C5)C3)C4)C(=O)N(CCc3ccc(OC)c(OC)c3)C1=C[C@H](C1CCCC1)O[C@@H]2C | x | -8.7 | 3.2 | -3.3 | 4.0 | x
Cc1ccc[n+](-c2nc3ccccc3nc2[N-]S(=O)(=O)c2ccccc2)c1 | i | 2.2 | -1.1 | -2.7 | -8.3 | 5.9
CCCc1nn(C)c2c(=O)[nH]c(-c3cc(S(=O)(=O)N(CCO)CCO)ccc3OCC)nc12 | i | 56.5* | 1.3 | 50.1* | -7.6 | 2.5
O=S(=O)(c1ccc(NC(=S)NN=C(Cc2ccccc2)Cc2ccccc2)cc1)N1CCOCC1 | i | -1.2 | -12.3 | -4.6 | -16.2 | 29.3*
Nc1c(C(=O)Nc2cccc(C(=O)O)c2)sc2nc3c(cc12)CCCC3 | + | -0.1 | -438.3 | 0.6 | i | 5.8
S=c1[nH]ncn1/N=C/c1ccc(N2CCOCC2)cc1 | i | 5.5 | -4.7 | -2.8 | -6.4 | 31.0*
COc1ccc(-c2cc(C(=O)NCCCN3CCCC3=O)c3ccccc3n2)cc1 | + | 6.3 | i | 0.7 | i | x
O=C(CC1Sc2ncnn2C1=O)Nc1ccc(Br)cc1 (stereo not given) | i | -2.5 | 2.7 | 1.6 | 2.9 | 37.3*
Cc1cc(NC(=O)c2oc3ccccc3c2C)ccc1-n1cnnn1 | + | -1.4 | -6.6 | -1.9 | -6.2 | 7.1
CCNC(=S)NNC(=O)c1csc(CC)c1 | i | 1.6 | -0.6 | 1.9 | 4.2 | 30.6*
C=C(C)CSc1cc(C)nc2c(-c3ccccc3)c(C)nn12 | + | 1.3 | -25.7 | 0.4 | -47.0 | 0.8
COc1ccc(C(=O)/C=C(\C)NCc2ccc3c(c2)OCO3)cc1 | i | -3.3 | -4.3 | 5.5 | -4.2 | 23.3
CC(=O)c1cc(-c2ccccc2)n(CCC(=O)NC2CCCC2)c1C | i | 0.8 | 0.0 | -3.1 | 3.5 | 2.7
Oc1ccc(-c2nc3ccccn3c2NCc2ccc3c(c2)OCO3)cc1 | + | 0.0 | i | 6.9 | i | 13.3
Cc1ccc(C(=O)NNC(=O)c2ccccc2OCc2c(C)noc2C)cc1 | x | -5.0 | -1.1 | 2.7 | 1.8 | x
CN(C)c1ccc(C(=S)N2CCN(Cc3ccccc3)CC2)cc1 | i | 2.0 | 2.1 | 3.5 | -3.7 | 55.1*
CCOc1cccc(/C=C2\NC(=S)N(c3ccccc3)C2=O)c1O | i | 0.5 | -17.6 | -1.8 | -27.4 | 5.7
